Assay [1] is described as follows: compound effects on lung adenocarcinoma cell viability – A549, calcein-AM fluorescence, 48 h, basal, profiling panel (AID 1162). Note: test concentration not given here. To be noted: higher = more signal.
Assay [2] is described as follows: compound effects on differentiated 3T3-L1 adipocyte viability – cell-based, 3T3-L1 adipocytes, calcein-AM fluorescence, 48 h, basal, profiling panel (AID 1163). Note: test concentration not given here. The settings on record: 3T3-L1 adipocytes viability, higher = more signal.
Assay [3] can be described thus: compound effects on hepatocellular carcinoma cell viability – HepG2, calcein-AM fluorescence, 48 h, basal, profiling panel (AID 1164). Note: test concentration not given here. The settings on record: higher = more signal.
Assay [4] is described as follows: compound effects on multiple myeloma cell viability – MM1S, calcein-AM fluorescence, 48 h, basal, profiling panel (AID 1165).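 Note: viability of MM1S multiple myeloma cells under basal unstimulated conditions; test concentration not given here.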 To be noted: higher = more signal.
A short description of assay [5]: calcein-AM signal in unstimulated myeloma cells – cell-based, calcein-AM fluorescence, 48 h, PK04 Diversity Set, profiling panel (AID 1166).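 Note: cells grown under basal conditions without added stimulus; test concentration not given here.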 To be noted: RPMI8226 myeloma viability, higher = more signal.
Assay [6] can be described thus: JC-1 mitochondrial signal, unstimulated HepG2 cells – cell-based, JC-1 fluorescence, 24 h, 100 nL compound, profiling panel (AID 1167). Note: test concentration not given here. To be noted: HepG2 mitochondrial potential, higher = more signal.
The nature of assay [7]: JC-1 mitochondrial signal, unstimulated adipocytes – cell-based, JC-1 fluorescence, 3T3-L1 adipocytes, 24 h, 100 nL compound, profiling panel (AID 1168). Note: test concentration not given here. The settings on record: JC-1 mitochondrial fluorescence, higher = more signal, called active from +8 up or from −8 down.
The nature of assay [8]: JC-1 mitochondrial signal, unstimulated myeloma cells – cell-based, JC-1 fluorescence, RPMI8226, 24 h, 100 nL compound, profiling panel (AID 1169). Note: test concentration not given here. The settings on record: JC-1 mitochondrial potential fluorescence, higher = more signal.
Assay [9] is described as follows: JC-1 mitochondrial signal, unstimulated MM1S myeloma – cell-based, JC-1 fluorescence, 24 h, 100 nL compound, profiling panel (AID 1170). Note: test concentration not given here. To be noted: MM1S mitochondrial potential, higher = more signal.
Assay [10] in a line: resazurin metabolic signal in A549 cells – cell-based, resazurin fluorescence, 24 h, PK04 Diversity Set, profiling panel (AID 1171). Note: test concentration not given here. To be noted: A549 viability, higher = more signal, called active from +8 up or from −8 down. On the technique in general: Alamar Blue is a resazurin reagent that responds to reducing activity.
Assay [11] is described as follows: resazurin metabolic signal in HepG2 cells – cell-based, resazurin fluorescence, 24 h, PK04 Diversity Set, profiling panel (AID 1172). Note: test concentration not given here. To be noted: HepG2 viability, higher = more signal.
Assay [12] in a line: budding yeast growth changes without added modifier – OD600, strain BY4716, 24 h, basal condition, primary screen (AID 1173). To be noted: S. cerevisiae BY4716 growth, OD600, 24 h; higher = more signal, called active from +8 up or from −8 down.
Assay [13] is described as follows: viability profiling in MM1S myeloma cells – cell-based, resazurin fluorescence, basal, 24 h, PK04 Diversity Set, profiling panel (AID 1174). Note: test concentration not given here. The settings on record: higher = more signal, called active from +8 up or from −8 down.
In assay [14] the target is Dihydroorotate dehydrogenase (quinone), mitochondrial (Plasmodium falciparum (isolate 3D7)) (UniProt Q08210). Put plainly: inhibition of P. falciparum DHODH – biochemical, C-terminal His tag, absorbance 600 nm, primary screen (AID 1175).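 Note: recombinant parasite enzyme with a five histidine tag at its C terminus; test concentration not given here.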 The settings on record: PfDHODH enzyme, DCIP absorbance 600 nm; higher = more signal, called active from +8 up or from −8 down.
Chain of Dihydroorotate dehydrogenase (quinone), mitochondrial (Plasmodium falciparum (isolate 3D7)) (Q08210 whole entry, looked up): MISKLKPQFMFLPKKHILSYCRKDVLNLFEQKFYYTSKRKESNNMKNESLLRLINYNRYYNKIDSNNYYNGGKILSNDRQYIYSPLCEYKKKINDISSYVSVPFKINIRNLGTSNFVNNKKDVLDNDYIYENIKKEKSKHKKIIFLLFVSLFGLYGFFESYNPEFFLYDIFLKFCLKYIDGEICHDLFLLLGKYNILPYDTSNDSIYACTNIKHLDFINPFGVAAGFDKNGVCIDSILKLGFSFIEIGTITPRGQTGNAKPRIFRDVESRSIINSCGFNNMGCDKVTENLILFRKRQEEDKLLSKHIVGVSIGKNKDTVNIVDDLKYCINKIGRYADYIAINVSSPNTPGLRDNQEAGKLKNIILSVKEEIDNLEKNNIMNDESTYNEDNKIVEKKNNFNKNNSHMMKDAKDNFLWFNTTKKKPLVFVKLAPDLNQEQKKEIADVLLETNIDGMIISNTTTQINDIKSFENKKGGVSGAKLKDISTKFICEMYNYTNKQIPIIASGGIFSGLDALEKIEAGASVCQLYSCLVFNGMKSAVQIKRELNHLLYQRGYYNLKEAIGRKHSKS
The nature of assay [15]: inhibition of PAO1 biofilm formation – strain PAO1, LB-PBS medium, absorbance 600 nm, primary screen (AID 1176). Note: test concentration not given here. The settings on record: P. aeruginosa PAO1 growth/biofilm, A600, 12 h; higher = more signal.
A short description of assay [16]: growth modulation of vineyard yeast isolate – strain RM11-1a, OD600, basal, 24 h, primary screen (AID 1177).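 Note: cultures grown under basal conditions with no added stressor; test concentration not given here.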 To be noted: S. cerevisiae RM11-1a growth, OD600, 24 h; higher = more signal, called active from +8 up or from −8 down.
Assay [17] is described as follows: growth of efflux-deficient E. coli DRC39 – strain DRC39, OD650, 24 h, E. coli filamentation inducers, primary screen (AID 1178).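 Note: growth measured as culture turbidity by optical density at 650 nm; test concentration not given here.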 To be noted: E. coli DRC39 acrAB, higher = more signal, called active from +8 up or from −8 down.
The nature of assay [18]: growth of efflux-deficient E. coli DRC39 – strain DRC39, OD650, 48 h, E. coli filamentation inducers, primary screen (AID 1179).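 Note: screen aims at cell division blockers that make cells filament.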 The settings on record: E. coli DRC39 delta-acrAB growth, higher = more signal, called active from +8 up or from −8 down.
Assay [19] in a line: viability profiling in RPMI8226 myeloma cells – cell-based, resazurin fluorescence, basal, 24 h, PK04 Diversity Set, profiling panel (AID 1180).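 Note: RPMI8826 multiple myeloma cell line at 5000 cells per well; test concentration not given here.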 The settings on record: higher = more signal.
Assay [20] addresses E3 ubiquitin-protein ligase XIAP (Homo sapiens) (UniProt P98170). Put plainly: small molecules binding XIAP protein – biophysical, small-molecule microarray, fluorescence 635 nm, primary screen (AID 1181).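 Note: score merges 667 nm emission and signal to noise over triplicate slides.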 The settings on record: higher = more signal.

Each structure is given as a SMILES string. Active and inactive are the calls of the source. Unless noted, the rule behind the calls is not given here.

For eight compounds, z-score and composite z-score results are on record in PubChem BioAssay.

Chain of E3 ubiquitin-protein ligase XIAP (Homo sapiens) (P98170 whole entry, looked up): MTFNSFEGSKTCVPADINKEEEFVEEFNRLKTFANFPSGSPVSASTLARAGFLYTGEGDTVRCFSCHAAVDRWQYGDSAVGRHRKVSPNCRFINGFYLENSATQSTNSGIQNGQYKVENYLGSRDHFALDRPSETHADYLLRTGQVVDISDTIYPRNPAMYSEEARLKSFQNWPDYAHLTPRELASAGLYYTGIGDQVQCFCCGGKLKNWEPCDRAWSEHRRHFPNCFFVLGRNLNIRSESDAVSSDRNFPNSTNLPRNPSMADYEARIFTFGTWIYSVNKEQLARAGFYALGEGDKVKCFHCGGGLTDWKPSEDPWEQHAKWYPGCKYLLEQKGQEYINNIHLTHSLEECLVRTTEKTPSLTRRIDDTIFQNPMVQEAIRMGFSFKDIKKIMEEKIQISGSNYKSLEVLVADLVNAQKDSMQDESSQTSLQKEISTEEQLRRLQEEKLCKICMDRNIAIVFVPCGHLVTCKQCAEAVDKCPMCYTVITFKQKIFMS

On to `COc1cc2c(cc1OC)CN(C(=O)[C@@H]1[C@H]3C(=O)O[C@H](c4ccccc4)[C@H](c4ccccc4)N3[C@H](c3ccccc3OCCO)[C@@]13C(=O)Nc1ccc(C#CCNC(N)=O)cc13)CC2`, for which the z-score was 1.12 in assay [1]; 1.62 in assay [2]; 0.871 in assay [3]; 0.52 in assay [4]; 0.625 in [5]; -1.74 in [6]. Further, the z-score is 1.63 (inactive) in assay [7]; -0.423 in assay [8]; -0.322 in assay [9]; -0.532 (inactive) in [10]; 0.0227 in assay [11]; 0.74 (inactive) in assay [12]. Besides, the z-score in [13] was -0.148 (inactive); in assay [15] it was 2.93 (inactive); in [16] it was 3 (inactive); in assay [17] it was 1.13 (inactive); in [18] it was 1.31 (inactive); in assay [19], 0.088. Moreover, the results for the composite z-score in assay [14] and in assay [20] were -0.839 (inactive) and 0.153, respectively.

For `O=C1OCC=C[C@H]2OC34C=CCN(c5ccc6ccccc6c5)C(=O)[C@H]3N(CCCO)C(=O)[C@@H]4[C@@H]12` (stereo not given in full), the z-score is 0.501 in assay [1]; 1.79 in assay [2]; 0.0068 in assay [3]; -0.608 in [4]; -0.691 in assay [5]; -0.448 in [6]. Moreover, the z-score in assay [7] is -0.517 (inactive); in assay [8], 0.0183; in [9], -0.46; in [10], -1.09 (inactive); in [11] it was -0.364; in [12] it was -0.82 (inactive). The z-score is -0.712 (inactive) in assay [13]; -0.385 (inactive) in assay [15]; -0.13 (inactive) in assay [16]; -0.265 (inactive) in [17]; -0.641 (inactive) in assay [18]; -2.41 in [19]. Also, the figures for the composite z-score in assay [14] and in assay [20] were -0.959 (inactive) and -0.181, respectively.

On to `[N-]=[N+]=NCc1ccccc1C[C@@]1(C(=O)NCC(O)CO)N=C(c2ccc(OCCCO)cc2)O[C@@H]1c1ccccc1CN=[N+]=[N-]` (stereo not given in full), for which the z-score in assay [1] is -1.05; in [2], 0.208; in [3], -0.0726; in [4] it was -1.4; in assay [5], -2.2; in [6], -0.382. Also, the z-score in [7] is -1.04 (inactive); in assay [8], -0.762; in assay [9] it was -0.737; in [10], -0.2 (inactive); in [11], 0.376; in [12] it was -0.247 (inactive). In addition, the z-score in assay [13] is -1.3 (inactive); in assay [15], 2.33 (inactive); in assay [16], 0.0651 (inactive); in assay [17], 0.322 (inactive); in assay [18], -0.0665 (inactive); in assay [19] it was -1.03. Moreover, the composite z-score in assay [14] was 0.34 (inactive); in assay [20], -0.377.

Consider `COCCCNC(=O)[C@@]1(c2ccc([N+](=O)[O-])cc2)CC(=O)N(CC23CC4CC(CC(C4)C2)C3)[C@@H]1c1ccc(CO)cc1`, for which the z-score in assay [1] is -0.995; in [2] it was 0.109; in assay [3], 0.198; in assay [4], -1.93; in [5], -2.42; in assay [6], 0.461. The z-score in [7] was -0.381 (inactive); in [8] it was 0.0554; in [9], -0.784; in [10], -0.968 (inactive); in assay [11] it was -1.04; in assay [12], -0.67 (inactive). The z-score in assay [13] was -1.62 (inactive); in assay [15], 0.981 (inactive); in assay [16], -0.24 (inactive); in assay [17], 0.788 (inactive); in assay [18], 0.351 (inactive); in assay [19], -1.96. The composite z-score in [14] is 0.431 (inactive); in assay [20], 0.0374.

For `COc1ccc(C#Cc2ccc3c(c2)[C@]2(C(=O)N3)[C@H](C(=O)NC[C@H](O)c3ccccc3)[C@H]3C(=O)O[C@H](c4ccccc4)[C@H](c4ccccc4)N3[C@@H]2c2ccccc2OCCO)cc1`, the z-score is -1.86 in assay [1]; 0.0393 in assay [2]; -3.16 in [3]; -3.35 in assay [4]; -3.4 in assay [5]; -2.27 in assay [6]. For the same compound, the z-score was 2.97 (inactive) in assay [7]; -0.865 in [8]; -1.7 in assay [9]; -1.58 (inactive) in assay [10]; -1.62 in [11]; 1.32 (inactive) in [12]. In addition, the z-score in assay [13] was -4.48 (inactive); in assay [15], 2.4 (inactive); in assay [16] it was 2.27 (inactive); in [17], -0.444 (inactive); in [18], -0.849 (inactive); in [19], -5.2. In addition, the composite z-score is -0.0131 (inactive) in assay [14] and 0.0297 in assay [20].

Consider `O=C1O[C@@H](c2ccccc2)[C@@H](c2ccccc2)N2[C@@H](c3ccc(OCCO)cc3)[C@]3(C(=O)Nc4ccc(C#CC5=CCCCC5)cc43)[C@@H](C(=O)O)[C@H]12`, for which the z-score in assay [1] is 1.09; in [2] it was 0.771; in [3] it was -0.128; in assay [4], -3.21; in assay [5] it was -4.57; in [6], -4.12. Further, the z-score in assay [7] was -4.9 (inactive); in [8], -0.946; in assay [9], -1.42; in assay [10], 0.872 (inactive); in assay [11], 0.332; in assay [12] it was -0.734 (inactive). In addition, the z-score in assay [13] is -1.5 (inactive); in assay [15] it was 2.07 (inactive); in [16], 1.44 (inactive); in assay [17], 0.448 (inactive); in assay [18], 0.0447 (inactive); in [19], -1.43. The composite z-score is -13.5 (active) in assay [14] and 0.104 in assay [20].

Regarding `CC(C)C(=C=CC[C@H](O)c1cccc(OCCO)c1)C[C@H](O)COCc1ccccc1`, the z-score in assay [1] is -0.0353; in [2], -0.27; in assay [3], -0.0485; in [4], 0.0675; in [5], -0.524; in [6], -0.42. Besides, the z-score was -0.711 (inactive) in [7]; 0.259 in assay [8]; -0.615 in assay [9]; 1.25 (inactive) in [10]; 0.685 in [11]; -0.535 (inactive) in assay [12]. Besides, the z-score in assay [13] is 0.0454 (inactive); in [15] it was 0.449 (inactive); in assay [16], 0.194 (inactive); in [17], 0.339 (inactive); in [18], 0.262 (inactive); in assay [19], 0.163. For the same compound, the composite z-score is -1.25 (inactive) in assay [14] and -0.113 in [20].

Take `C=CCC(OC(C)=O)[C@@H]1[C@@H](N(Cc2cccc3ccccc23)C(=O)c2ccc(C)cc2)c2cc(OCCCO)ccc2N1C(=O)Cc1ccc(OC)cc1` (stereo not given in full): the z-score was 1.77 in [1]; 1.14 in assay [2]; 1.97 in assay [3]; 0.621 in [4]; 0.943 in assay [5]; 1.77 in [6]. In addition, the z-score in [7] is 0.696 (inactive); in [8], 0.594; in assay [9], -0.596; in assay [10], 0.69 (inactive); in [11], 1.36; in assay [12], -2.29 (inactive). Besides, the z-score is 0.641 (inactive) in assay [13]; 0.0186 (inactive) in assay [15]; -1.25 (inactive) in [16]; 1.59 (inactive) in [17]; 1.98 (inactive) in [18]; -0.203 in assay [19]. Besides, the composite z-score in assay [14] is -1.6 (inactive); in assay [20], -0.086.
